Laboratory results as given in PubChem BioAssay (EPA / NIEHS).
Active and inactive are the calls of the source. How the source made its calls: active means hit-call score of the fitted dose curve at least 0.9, where 1 is the maximum; inactive means score below 0.9.

Assay: ATG_ISRE_CIS: Attagene CIS-FACTORIAL HepG2 Assay for human Interferon Regulatory Factor 1 (IRF1) binding to an Interferon-Stimulated Response Element (ISRE) (AID 2282948)
Conditions: HepG2 ISRE cis-reporter (Attagene), mRNA transcription readout; actives raise or lower the signal
In short: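 Signal reflects induction or loss of ISRE-linked reporter mRNA in transiently transfected HepG2 cells after a 24 h treatment, detected by fluorescent RT-PCR fragments on capillary electrophoresis and normalised to DMSO.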

Row | Structure (SMILES) | outcome
1 | C[N+]1(C)CCCCC1 | inactive
2 | CNC(=O)ON=C(SC)C(=O)N(C)C | inactive
3 | COP(=O)(NC(C)=O)SC (stereo not given) | inactive

Assay: ATG_M_32_CIS: Attagene CIS-FACTORIAL HepG2 Assay for M32 Transcription Factor (Internal Marker) (AID 2282949);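 further: background control marker of the multiplexed CIS panel rather than a real target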
Conditions: HepG2 Attagene cis-factorial M32 reporter, mRNA; actives raise or lower the signal
In short: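 Transient MRTU transfection of HepG2; 24 h compound treatment; TriZol RNA, oligo(dT) RT, reporter PCR, 6-FAM primer extension, HpaI cut, CE. Gain/loss of signal vs DMSO.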

Row | Structure (SMILES) | outcome
4 | CCOP(=O)(SC(C)CC)N1CCSC1=O (stereo not given) | inactive
5 | CCCCOC(=O)[C@@H](C)Oc1ccc(Oc2ccc(C#N)cc2F)cc1 | inactive
6 | CC(=NC#N)N(C)Cc1ccc(Cl)nc1 | inactive
7 | CCc1cccc(C)c1N(C(=O)CCl)C(C)COC (stereo not given) | inactive
8 | COc1cc(OC)nc(Sc2cccc(Cl)c2C(=O)O)n1 | inactive
9 | CON=C(C(=O)OC)c1ccccc1CON=C(C)c1cccc(C(F)(F)F)c1 | inactive
10 | CC1=NNC(=O)N(/N=C/c2cccnc2)C1 | inactive
11 | S=C1NCCN1 | inactive
12 | CC(C)=CC1C(C(=O)OCN2C(=O)C3=C(CCCC3)C2=O)C1(C)C (stereo not given) | inactive
13 | CC(C1CC1)C(O)(Cn1cncn1)c1ccc(Cl)cc1 (stereo not given) | inactive
14 | C#CC(C)(C)NC(=O)c1cc(Cl)cc(Cl)c1 | inactive
15 | CCC(=O)Nc1ccc(Cl)c(Cl)c1 | inactive
16 | O=C(O)c1cc(Oc2ccc(C(F)(F)F)cc2Cl)ccc1[N+](=O)[O-] | inactive
17 | CCOP(=S)(OCC)SCCSCC | inactive
18 | CCc1cnc(C2=NC(C)(C(C)C)C(=O)N2)c(C(=O)O)c1 (stereo not given) | inactive
19 | CCOP(=S)(Oc1cnc(C(C)(C)C)nc1)OC(C)C (stereo not given) | inactive
20 | CCOP(=S)(OCC)OC(Cl)C(Cl)(Cl)Cl (stereo not given) | inactive
21 | CN(C)C(=O)Nc1cccc(C(F)(F)F)c1 | inactive

Row | Structure (SMILES) | outcome
22 | CNC(=O)ON=C(C)SC | inactive
23 | CCCOc1nn(C(=O)NS(=O)(=O)c2ccccc2C(=O)OC)c(=O)n1C | inactive
24 | CCOC(=O)COc1cc(-c2nn(C)c(OC(F)F)c2Cl)c(F)cc1Cl | inactive
25 | CCOP(=S)(OCC)Oc1ccc([N+](=O)[O-])cc1 | inactive
26 | CC[C@H](C)[C@H]1O[C@]2(C=C[C@@H]1C)C[C@@H]1C[C@@H](C/C=C(\C)[C@@H](O[C@H]3C[C@H](OC)[C@@H](O[C@H]4C[C@H](OC)[C@@H](NC)[C@H](C)O4)[C@H](C)O3)[C@@H](C)/C=C/C=C3\CO[C@@H]4[C@H](O)C(C)=C[C@@H](C(=O)O1)[C@]34O)O2 | inactive
27 | CN(C)[C@@H]1C(=O)C(C(N)=O)=C(O)[C@@]2(O)C(=O)C3=C(O)c4c(O)cccc4[C@@](C)(O)[C@H]3[C@H](O)[C@@H]12 | inactive
28 | CCNc1nc(Cl)nc(NC(C)(C)C#N)n1 | inactive
29 | CC(C)[C@H](C(=O)O[C@H](C#N)c1cccc(Oc2ccccc2)c1)c1ccc(Cl)cc1 | inactive
30 | CCOP(=S)(OCC)Oc1ccc2c(C)c(Cl)c(=O)oc2c1 | inactive
31 | CSc1nc(NC(C)C)nc(NC(C)C)n1 | inactive
32 | COP(=O)(OC)SCn1c(=O)oc2cc(Cl)cnc21 | inactive
33 | CN(C)NC(=O)CCC(=O)O | inactive
34 | Cc1nn(-c2cc(NS(C)(=O)=O)c(Cl)cc2Cl)c(=O)n1C(F)F | inactive
35 | CCCCN(CC)c1c([N+](=O)[O-])cc(C(F)(F)F)cc1[N+](=O)[O-] | inactive
36 | CCC(=NOC/C=C/Cl)C1=C(O)CC(C2CCOCC2)CC1=O (stereo not given) | inactive
37 | C[N+]1(C)CCCCC1 | inactive
38 | CNC(=O)ON=C(SC)C(=O)N(C)C | inactive
39 | COP(=O)(NC(C)=O)SC (stereo not given) | inactive

Assay: ATG_M_06_CIS: Attagene CIS-FACTORIAL HepG2 Assay for M06 Transcription Factor (Internal Marker) (AID 2282950)
Conditions: HepG2 Attagene CIS-FACTORIAL M06 internal marker reporter; actives raise or lower the signal
In short: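 Serves as a background control readout. Transfected HepG2 exposed to compounds for 24 h, then reporter transcripts quantified by fluorescent RT-PCR and capillary electrophoresis. Both directions fitted against DMSO baseline.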

Row | Structure (SMILES) | outcome
40 | CCOP(=O)(SC(C)CC)N1CCSC1=O (stereo not given) | inactive
41 | CCCCOC(=O)[C@@H](C)Oc1ccc(Oc2ccc(C#N)cc2F)cc1 | inactive
42 | CC(=NC#N)N(C)Cc1ccc(Cl)nc1 | inactive
43 | CCc1cccc(C)c1N(C(=O)CCl)C(C)COC (stereo not given) | inactive
44 | COc1cc(OC)nc(Sc2cccc(Cl)c2C(=O)O)n1 | inactive
45 | CON=C(C(=O)OC)c1ccccc1CON=C(C)c1cccc(C(F)(F)F)c1 | inactive
46 | CC1=NNC(=O)N(/N=C/c2cccnc2)C1 | inactive
47 | S=C1NCCN1 | inactive
48 | CC(C)=CC1C(C(=O)OCN2C(=O)C3=C(CCCC3)C2=O)C1(C)C (stereo not given) | inactive
49 | CC(C1CC1)C(O)(Cn1cncn1)c1ccc(Cl)cc1 (stereo not given) | inactive
50 | C#CC(C)(C)NC(=O)c1cc(Cl)cc(Cl)c1 | inactive
51 | CCC(=O)Nc1ccc(Cl)c(Cl)c1 | inactive
52 | O=C(O)c1cc(Oc2ccc(C(F)(F)F)cc2Cl)ccc1[N+](=O)[O-] | inactive
53 | CCOP(=S)(OCC)SCCSCC | inactive
54 | CCc1cnc(C2=NC(C)(C(C)C)C(=O)N2)c(C(=O)O)c1 (stereo not given) | inactive
55 | CCOP(=S)(Oc1cnc(C(C)(C)C)nc1)OC(C)C (stereo not given) | inactive
56 | CCOP(=S)(OCC)OC(Cl)C(Cl)(Cl)Cl (stereo not given) | inactive
57 | CN(C)C(=O)Nc1cccc(C(F)(F)F)c1 | inactive

Row | Structure (SMILES) | outcome
58 | CNC(=O)ON=C(C)SC | inactive
59 | CCCOc1nn(C(=O)NS(=O)(=O)c2ccccc2C(=O)OC)c(=O)n1C | inactive
60 | CCOC(=O)COc1cc(-c2nn(C)c(OC(F)F)c2Cl)c(F)cc1Cl | inactive
61 | CCOP(=S)(OCC)Oc1ccc([N+](=O)[O-])cc1 | inactive
62 | CC[C@H](C)[C@H]1O[C@]2(C=C[C@@H]1C)C[C@@H]1C[C@@H](C/C=C(\C)[C@@H](O[C@H]3C[C@H](OC)[C@@H](O[C@H]4C[C@H](OC)[C@@H](NC)[C@H](C)O4)[C@H](C)O3)[C@@H](C)/C=C/C=C3\CO[C@@H]4[C@H](O)C(C)=C[C@@H](C(=O)O1)[C@]34O)O2 | inactive
63 | CN(C)[C@@H]1C(=O)C(C(N)=O)=C(O)[C@@]2(O)C(=O)C3=C(O)c4c(O)cccc4[C@@](C)(O)[C@H]3[C@H](O)[C@@H]12 | inactive
64 | CCNc1nc(Cl)nc(NC(C)(C)C#N)n1 | inactive
65 | CC(C)[C@H](C(=O)O[C@H](C#N)c1cccc(Oc2ccccc2)c1)c1ccc(Cl)cc1 | inactive
66 | CCOP(=S)(OCC)Oc1ccc2c(C)c(Cl)c(=O)oc2c1 | inactive
67 | CSc1nc(NC(C)C)nc(NC(C)C)n1 | inactive
68 | COP(=O)(OC)SCn1c(=O)oc2cc(Cl)cnc21 | inactive
69 | CN(C)NC(=O)CCC(=O)O | inactive
70 | Cc1nn(-c2cc(NS(C)(=O)=O)c(Cl)cc2Cl)c(=O)n1C(F)F | inactive
71 | CCCCN(CC)c1c([N+](=O)[O-])cc(C(F)(F)F)cc1[N+](=O)[O-] | inactive
72 | CCC(=NOC/C=C/Cl)C1=C(O)CC(C2CCOCC2)CC1=O (stereo not given) | inactive
73 | C[N+]1(C)CCCCC1 | inactive
74 | CNC(=O)ON=C(SC)C(=O)N(C)C | inactive
75 | COP(=O)(NC(C)=O)SC (stereo not given) | inactive
